# Reference: PubChem BioAssay (EPA / NIEHS)
# Records with an inconclusive call do not appear. Activity calls are given as the source filed them. Rule for the calls: active = hit-call score of the fitted dose curve at least 0.9, where 1 is the maximum; inconclusive = response in the unintended direction; inactive = score below 0.9.
# Experiments:
# AR (gene 367) [1] = molecular target: AR (gene 367) (UniProt P10275); test: ACEA_AR_agonist_80hr: ACEA Biosciences xCELLigence Real-Time Cell Analysis on Androgen Receptor Agonism for Proliferation (AID 2283783);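 note: hits increase impedance growth signal above DMSO baseline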
# Sequence of AR (gene 367) (P10275 whole entry, looked up): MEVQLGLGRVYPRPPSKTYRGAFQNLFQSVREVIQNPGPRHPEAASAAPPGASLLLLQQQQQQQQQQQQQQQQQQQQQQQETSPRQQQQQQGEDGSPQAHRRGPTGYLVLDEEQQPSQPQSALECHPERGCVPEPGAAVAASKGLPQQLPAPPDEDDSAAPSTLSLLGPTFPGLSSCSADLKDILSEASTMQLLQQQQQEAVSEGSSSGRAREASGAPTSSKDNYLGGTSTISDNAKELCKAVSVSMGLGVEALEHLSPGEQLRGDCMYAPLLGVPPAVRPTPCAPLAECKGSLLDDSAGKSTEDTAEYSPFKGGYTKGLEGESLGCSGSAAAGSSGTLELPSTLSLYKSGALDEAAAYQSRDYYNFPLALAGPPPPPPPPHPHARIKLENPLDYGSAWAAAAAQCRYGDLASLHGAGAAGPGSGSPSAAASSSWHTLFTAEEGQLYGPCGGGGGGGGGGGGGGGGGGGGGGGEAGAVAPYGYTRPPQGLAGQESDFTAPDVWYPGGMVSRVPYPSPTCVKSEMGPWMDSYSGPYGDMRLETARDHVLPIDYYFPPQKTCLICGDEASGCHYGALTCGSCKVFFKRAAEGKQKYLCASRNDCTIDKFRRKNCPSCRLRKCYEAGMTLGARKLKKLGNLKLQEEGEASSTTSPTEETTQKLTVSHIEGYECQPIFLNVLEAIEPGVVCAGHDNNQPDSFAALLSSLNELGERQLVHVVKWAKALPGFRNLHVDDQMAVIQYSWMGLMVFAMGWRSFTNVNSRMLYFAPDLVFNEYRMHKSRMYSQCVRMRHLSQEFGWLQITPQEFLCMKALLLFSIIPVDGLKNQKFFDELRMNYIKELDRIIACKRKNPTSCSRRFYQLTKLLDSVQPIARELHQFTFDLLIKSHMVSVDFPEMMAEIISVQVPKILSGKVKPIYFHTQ
# Method in brief: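 Proliferation of 22Rv1 prostate cancer cells tracked by electrical impedance, endpoint taken at 80 hours after dosing. Eight-point 1:4 dilutions from 100 uM maximum final, duplicate; testosterone and MG132 as positive controls, assay media as negative.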
# [2] = STM_H9_NormalizedViability: Cytotoxicity Assessment at 120 hours in the Stemina devTOX quickPredict H9 human embryonic stem cell (hESC)-based Assay (AID 2283784)
# Method in brief: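 Undifferentiated H9 hESCs kept pluripotent were exposed to compound, with media and chemical replaced every 24h. CellTiter-Fluor protease-substrate fluorescence was background-corrected and normalized per plate to the 0.1% DMSO vehicle; signal loss indicates reduced viability.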
# AR (gene 367) [3] = molecular target: AR (gene 367) (UniProt P10275); test: ACEA_AR_antagonist_80hr: ACEA Biosciences xCELLigence Real-Time Cell Analysis on Androgen Receptor Antagonism for Proliferation (AID 2283787);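 note: 22Rv1 human prostate cancer cells with growth followed by electrical impedance; hits lower the impedance growth signal relative to DMSO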
# Method in brief: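 22Rv1 cells in assay medium, growth tracked by electrical impedance; compounds eight-point 1:4 dilutions from 100 uM final, duplicate plates. Endpoint at 80 h; loss of signal versus DMSO.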
# [4] = ATG_M_06_XSP1: Attagene TRANS-FACTORIAL Multi-Species (XSP1) HepG2 Assay for M06 Transcription Factor (Internal Marker) (AID 2283790)
# Method in brief: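 Transfected HepG2 multi-reporter system treated 24 h in the presence of 3 nM 6-alpha-fluorotestosterone. The M06 internal marker transcript was quantified by RT-PCR with capillary electrophoresis as a background control, and gain of signal was scored versus DMSO.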
# [5] = ATG_M_61_XSP1: Attagene TRANS-FACTORIAL Multi-Species (XSP1) HepG2 Assay for M61 Transcription Factor (Internal Marker) (AID 2283797)
# Method in brief: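 HepG2 cells transiently transfected with multiplexed GAL4-driven reporter units, dosed 24 h with 3 nM 6-alpha-fluorotestosterone present. Reporter mRNA quantified by RT-PCR, 6-FAM labelling, HpaI digestion and capillary electrophoresis; internal-marker background control, gain of signal versus DMSO.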
# [6] = molecular target: frog Thyroid hormone Receptor alpha (TRa), thra-a (gene 397942) (UniProt P15204); test: ATG_frTRa_XSP1: Attagene TRANS-FACTORIAL Multi-Species (XSP1) HepG2 Assay for frog Thyroid hormone Receptor alpha (TRa) (AID 2283804)
# Sequence of frog Thyroid hormone Receptor alpha (TRa), thra-a (gene 397942) (P15204 whole entry, looked up, the tested form may be a part): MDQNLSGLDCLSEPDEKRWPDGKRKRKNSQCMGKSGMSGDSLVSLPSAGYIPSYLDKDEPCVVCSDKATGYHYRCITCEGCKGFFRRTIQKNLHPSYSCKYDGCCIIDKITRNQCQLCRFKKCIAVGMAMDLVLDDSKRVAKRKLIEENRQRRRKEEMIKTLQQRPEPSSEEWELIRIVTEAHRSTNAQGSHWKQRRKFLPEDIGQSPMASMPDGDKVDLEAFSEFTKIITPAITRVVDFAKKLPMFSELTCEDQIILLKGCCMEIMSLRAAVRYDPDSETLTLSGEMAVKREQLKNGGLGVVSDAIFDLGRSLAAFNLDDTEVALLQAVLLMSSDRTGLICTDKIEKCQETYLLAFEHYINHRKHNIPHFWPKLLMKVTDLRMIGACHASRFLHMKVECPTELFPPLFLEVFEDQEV
# Method in brief: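 HepG2 cells transiently transfected with frog TRa-GAL4 chimeric reporter units, dosed 24 hr with 3 nM 6-alpha-fluorotestosterone present; reporter mRNA quantified by RT-PCR, fluorescent labelling and capillary electrophoresis, gain of signal versus DMSO.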
# [7] = molecular target: human Thyroid hormone Receptor alpha (TRa), THRA (gene 7067) (UniProt P10827); test: ATG_hTRa_XSP1: Attagene TRANS-FACTORIAL Multi-Species (XSP1) HepG2 Assay for human Thyroid hormone Receptor alpha (TRa) (AID 2283805)
# Sequence of human Thyroid hormone Receptor alpha (TRa), THRA (gene 7067) (P10827 whole entry, looked up, the tested form may be a part): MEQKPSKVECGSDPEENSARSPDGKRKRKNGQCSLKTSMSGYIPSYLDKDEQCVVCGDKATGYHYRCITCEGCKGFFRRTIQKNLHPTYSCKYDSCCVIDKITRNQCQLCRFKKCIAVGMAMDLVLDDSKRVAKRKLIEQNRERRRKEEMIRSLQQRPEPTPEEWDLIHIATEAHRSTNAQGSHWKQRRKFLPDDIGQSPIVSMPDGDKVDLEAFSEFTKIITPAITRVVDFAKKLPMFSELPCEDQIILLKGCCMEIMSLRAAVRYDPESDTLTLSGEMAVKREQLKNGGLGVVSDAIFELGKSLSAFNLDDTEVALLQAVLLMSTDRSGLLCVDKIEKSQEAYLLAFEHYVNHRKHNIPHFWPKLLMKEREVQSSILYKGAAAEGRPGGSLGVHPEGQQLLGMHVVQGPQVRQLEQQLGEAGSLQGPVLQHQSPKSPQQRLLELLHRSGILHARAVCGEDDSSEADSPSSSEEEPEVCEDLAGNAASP
# Method in brief: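 HepG2 cells transiently transfected with GAL4-UAS reporter units expressing chimeric NR-Gal4 proteins, dosed 24 hours with 3 nM 6-alpha-fluorotestosterone present. Reporter mRNA measured by RT-PCR and capillary electrophoresis; gain of signal fitted versus DMSO.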
# [8] = system: turtle Thyroid Hormone Receptor, alpha (TRa), gene 101949057; test: ATG_trTRa_XSP1: Attagene TRANS-FACTORIAL Multi-Species (XSP1) HepG2 Assay for turtle Thyroid Hormone Receptor, alpha (TRa) (AID 2283806)
# Method in brief: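 HepG2 cells transiently transfected with GAL4-UAS reporter units and chimeric receptor-Gal4 constructs, with 3 nM 6-alpha-fluorotestosterone present. Reporter mRNA was quantified 24 h after dosing by RT-PCR, 6-FAM labelling and capillary electrophoresis; gain of signal versus DMSO.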
# [9] = molecular target: zebrafish Thyroid Hormone Receptor alpha (TRa), thraa (gene 30670) (UniProt Q98867); test: ATG_zfTRa_XSP1: Attagene TRANS-FACTORIAL Multi-Species (XSP1) HepG2 Assay for zebrafish Thyroid Hormone Receptor alpha (TRa) (AID 2283807)
# Sequence of zebrafish Thyroid Hormone Receptor alpha (TRa), thraa (gene 30670) (Q98867 whole entry, looked up, the tested form may be a part): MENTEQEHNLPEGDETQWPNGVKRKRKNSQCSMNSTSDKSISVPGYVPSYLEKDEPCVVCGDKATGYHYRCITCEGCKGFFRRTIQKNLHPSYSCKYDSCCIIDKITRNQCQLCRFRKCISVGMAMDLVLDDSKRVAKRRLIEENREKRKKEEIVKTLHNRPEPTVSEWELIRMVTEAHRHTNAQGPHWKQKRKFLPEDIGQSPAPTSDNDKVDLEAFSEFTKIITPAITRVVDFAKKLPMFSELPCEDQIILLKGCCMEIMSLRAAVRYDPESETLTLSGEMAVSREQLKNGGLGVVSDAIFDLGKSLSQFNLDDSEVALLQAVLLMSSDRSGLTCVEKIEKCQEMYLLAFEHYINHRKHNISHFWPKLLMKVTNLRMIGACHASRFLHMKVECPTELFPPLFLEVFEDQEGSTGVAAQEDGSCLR
# Method in brief: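 HepG2 cells transiently transfected with GAL4-UAS reporter units including a zebrafish TRa–Gal4 chimera, dosed 24 h with 3 nM 6-alpha-fluorotestosterone present. Reporter mRNA quantified by RT-PCR and capillary electrophoresis; gain versus DMSO.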
# [10] = molecular target: human Thyroid hormone Receptor beta (TRb), THRB (gene 7068) (UniProt P10828); test: ATG_hTRb_XSP1: Attagene TRANS-FACTORIAL Multi-Species (XSP1) HepG2 Assay for human Thyroid hormone Receptor beta (TRb) (AID 2283808)
# Sequence of human Thyroid hormone Receptor beta (TRb), THRB (gene 7068) (P10828 whole entry, looked up, the tested form may be a part): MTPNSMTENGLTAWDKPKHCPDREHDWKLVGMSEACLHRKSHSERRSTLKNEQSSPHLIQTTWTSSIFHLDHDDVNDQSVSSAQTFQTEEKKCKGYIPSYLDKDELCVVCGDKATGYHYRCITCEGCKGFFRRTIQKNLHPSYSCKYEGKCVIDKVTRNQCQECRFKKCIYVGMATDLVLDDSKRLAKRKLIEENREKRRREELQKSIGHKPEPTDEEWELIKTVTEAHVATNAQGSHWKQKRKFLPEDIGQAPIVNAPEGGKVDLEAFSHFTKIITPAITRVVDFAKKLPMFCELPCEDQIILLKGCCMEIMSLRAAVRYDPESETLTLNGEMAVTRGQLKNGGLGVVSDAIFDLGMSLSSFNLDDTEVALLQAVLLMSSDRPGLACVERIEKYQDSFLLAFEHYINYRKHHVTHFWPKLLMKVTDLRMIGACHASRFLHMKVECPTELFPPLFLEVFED
# Method in brief: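 HepG2 cells transiently transfected with reporter units driving GAL4-UAS reporters for chimeric NR-Gal4 proteins; 24 h chemical exposure with 3 nM 6-alpha-fluorotestosterone present. Reporter mRNA quantified by RT-PCR and capillary electrophoresis, gain of signal versus DMSO.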
# [11] = molecular target: zebrafish Thyroid Hormone Receptor beta (TRb), thrb (gene 30607) (UniProt Q9PVE4); test: ATG_zfTRb_XSP1: Attagene TRANS-FACTORIAL Multi-Species (XSP1) HepG2 Assay for zebrafish Thyroid Hormone Receptor beta (TRb) (AID 2283809)
# Sequence of zebrafish Thyroid Hormone Receptor beta (TRb), thrb (gene 30607) (Q9PVE4 whole entry, looked up, the tested form may be a part): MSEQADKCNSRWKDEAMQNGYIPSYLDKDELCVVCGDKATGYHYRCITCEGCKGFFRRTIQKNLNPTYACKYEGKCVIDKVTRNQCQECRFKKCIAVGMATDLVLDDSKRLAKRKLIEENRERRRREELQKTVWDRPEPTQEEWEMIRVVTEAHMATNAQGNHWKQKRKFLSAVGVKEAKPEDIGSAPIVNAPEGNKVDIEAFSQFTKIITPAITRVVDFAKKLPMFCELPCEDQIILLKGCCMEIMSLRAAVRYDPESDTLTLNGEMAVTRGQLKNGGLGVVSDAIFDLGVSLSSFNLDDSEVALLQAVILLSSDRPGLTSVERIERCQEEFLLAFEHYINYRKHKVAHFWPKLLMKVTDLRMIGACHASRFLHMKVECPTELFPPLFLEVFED
# Method in brief: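 HepG2 cells transiently transfected with multiplexed GAL4-UAS reporter units expressing chimeric zebrafish TRb–Gal4. Dosed 24 h with 3 nM 6-alpha-fluorotestosterone present; reporter mRNA measured by RT-PCR, HpaI digestion and capillary electrophoresis; gain of signal versus DMSO.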
# [12] = system: zebrafish Peroxisome Proliferator-activated Receptor gamma (PPARg), gene 557037; test: ATG_zfPPARg_XSP1: Attagene TRANS-FACTORIAL Multi-Species (XSP1) HepG2 Assay for zebrafish Peroxisome Proliferator-activated Receptor gamma (PPARg) (AID 2283801)
# Method in brief: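 HepG2 cells transiently transfected with GAL4-UAS reporter units including a zebrafish PPARg–GAL4 chimera, dosed 24 h with 3 nM 6-alpha-fluorotestosterone present. Reporter mRNA quantified by RT-PCR, FAM labelling, HpaI digestion and capillary electrophoresis; induction versus DMSO.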
# [13] = molecular target: mouse Peroxisome Proliferator-activated Receptor gamma (PPARg), Pparg (gene 19016) (UniProt P37238); test: ATG_mPPARg_XSP1: Attagene TRANS-FACTORIAL Multi-Species (XSP1) HepG2 Assay for mouse Peroxisome Proliferator-activated Receptor gamma (PPARg) (AID 2283802)
# Sequence of mouse Peroxisome Proliferator-activated Receptor gamma (PPARg), Pparg (gene 19016) (P37238 whole entry, looked up, the tested form may be a part): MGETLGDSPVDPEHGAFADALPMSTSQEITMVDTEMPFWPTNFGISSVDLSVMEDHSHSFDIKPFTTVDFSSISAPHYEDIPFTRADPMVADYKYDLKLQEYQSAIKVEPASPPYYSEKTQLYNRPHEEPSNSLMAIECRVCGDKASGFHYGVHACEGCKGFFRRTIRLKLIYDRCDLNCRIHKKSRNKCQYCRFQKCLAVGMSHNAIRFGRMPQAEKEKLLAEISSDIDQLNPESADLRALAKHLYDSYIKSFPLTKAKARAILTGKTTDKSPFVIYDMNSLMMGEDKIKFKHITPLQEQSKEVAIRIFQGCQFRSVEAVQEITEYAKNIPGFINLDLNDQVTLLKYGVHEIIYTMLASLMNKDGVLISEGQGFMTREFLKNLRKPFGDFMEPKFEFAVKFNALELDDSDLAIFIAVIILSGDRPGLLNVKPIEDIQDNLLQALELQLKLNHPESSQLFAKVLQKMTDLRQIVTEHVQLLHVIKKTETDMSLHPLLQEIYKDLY
# Method in brief: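 HepG2 cells transiently transfected with GAL4-UAS reporter units driven by mouse PPARg–GAL4 chimera; 3 nM 6-alpha-fluorotestosterone present. After 24 h dosing, reporter mRNA quantified by RT-PCR, fluorescent labelling and capillary electrophoresis; gain of signal versus DMSO.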
# [14] = system: turtle Androgen Receptor (AR), gene 101947425; test: ATG_trAR_XSP1: Attagene TRANS-FACTORIAL Multi-Species (XSP1) HepG2 Assay for turtle Androgen Receptor (AR) (AID 2283786)
# Method in brief: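 HepG2 cells transiently transfected with a turtle AR–GAL4 chimera and GAL4-UAS reporter, co-treated with 3 nM 6-alpha-fluorotestosterone for partial stimulation. Reporter mRNA is quantified at 24 h by RT-PCR and capillary electrophoresis, gain-of-signal versus DMSO.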
# [15] = molecular target: Estrogen receptor beta (Homo sapiens) (UniProt Q92731); test: ATG_hERb_XSP1: Attagene TRANS-FACTORIAL Multi-Species (XSP1) HepG2 Assay for human Estrogen Receptor (ESR2) (AID 2283788)
# Sequence of Estrogen receptor beta (Homo sapiens) (Q92731 whole entry, looked up, the tested form may be a part): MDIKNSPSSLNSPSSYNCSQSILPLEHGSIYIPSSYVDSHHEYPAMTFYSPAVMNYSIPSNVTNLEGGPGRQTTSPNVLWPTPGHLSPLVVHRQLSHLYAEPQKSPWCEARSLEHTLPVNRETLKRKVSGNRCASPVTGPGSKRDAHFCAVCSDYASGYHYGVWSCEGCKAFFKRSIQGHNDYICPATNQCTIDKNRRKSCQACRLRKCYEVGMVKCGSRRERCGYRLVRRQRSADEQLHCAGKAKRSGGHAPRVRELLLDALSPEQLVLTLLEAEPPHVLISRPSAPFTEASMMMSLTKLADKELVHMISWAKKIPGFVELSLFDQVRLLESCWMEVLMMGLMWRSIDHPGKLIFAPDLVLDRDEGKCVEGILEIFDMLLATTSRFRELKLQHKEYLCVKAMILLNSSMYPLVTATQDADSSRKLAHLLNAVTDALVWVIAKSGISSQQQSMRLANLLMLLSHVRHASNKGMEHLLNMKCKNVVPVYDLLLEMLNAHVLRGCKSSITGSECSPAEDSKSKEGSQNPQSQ
# Method in brief: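 HepG2 cells transiently transfected with GAL4-UAS multiplexed reporter units, 3 nM 6-alpha-fluorotestosterone present; 24 h exposure. Reporter mRNA measured by RT-PCR, fluorescent labelling and capillary electrophoresis; gain of signal fitted against DMSO.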
# [16] = ATG_M_19_XSP1: Attagene TRANS-FACTORIAL Multi-Species (XSP1) HepG2 Assay for M19 Transcription Factor (Internal Marker) (AID 2283798)
# Method in brief: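 HepG2 cells transiently transfected with multiplexed GAL4-UAS reporter units, dosed 24 h with 3 nM 6-alpha-fluorotestosterone present for partial AR stimulation. Reporter mRNA measured by RT-PCR with capillary electrophoresis; gain-of-signal fitted relative to DMSO.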
# [17] = ATG_M_32_XSP1: Attagene TRANS-FACTORIAL Multi-Species (XSP1) HepG2 Assay for M32 Transcription Factor (Internal Marker) (AID 2283799)
# Method in brief: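 HepG2 cells transiently transfected with multi-species TRANS reporter units, dosed 24 h with 3 nM 6-alpha-fluorotestosterone present. Internal-marker reporter mRNA quantified by RT-PCR and capillary electrophoresis; positive-direction fit versus DMSO.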
# [18] = molecular target: Peroxisome proliferator-activated receptor gamma (Homo sapiens) (UniProt P37231); test: ATG_hPPARg_XSP1: Attagene TRANS-FACTORIAL Multi-Species (XSP1) HepG2 Assay for human Peroxisome Proliferator-activated Receptor gamma (PPARg) (AID 2283800)
# Sequence of Peroxisome proliferator-activated receptor gamma (Homo sapiens) (P37231 whole entry, looked up, the tested form may be a part): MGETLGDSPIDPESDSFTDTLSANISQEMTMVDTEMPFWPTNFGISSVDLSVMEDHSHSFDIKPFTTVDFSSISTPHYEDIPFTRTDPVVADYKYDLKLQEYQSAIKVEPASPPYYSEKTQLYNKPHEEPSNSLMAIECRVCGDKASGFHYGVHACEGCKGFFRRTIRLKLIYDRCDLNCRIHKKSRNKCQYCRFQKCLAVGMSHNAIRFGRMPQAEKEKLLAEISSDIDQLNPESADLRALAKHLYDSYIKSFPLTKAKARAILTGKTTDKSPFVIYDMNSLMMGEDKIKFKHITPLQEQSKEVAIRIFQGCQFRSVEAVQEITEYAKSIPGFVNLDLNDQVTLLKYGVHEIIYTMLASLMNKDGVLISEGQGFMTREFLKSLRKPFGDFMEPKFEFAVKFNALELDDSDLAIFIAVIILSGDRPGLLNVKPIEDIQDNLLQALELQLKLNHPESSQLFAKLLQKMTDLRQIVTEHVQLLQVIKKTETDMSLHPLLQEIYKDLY
# Method in brief: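 HepG2 cells transiently transfected with GAL4-UAS reporter units carrying chimeric NR-Gal4 proteins; 3 nM 6-alpha-fluorotestosterone present. After 24 h dosing, reporter mRNA quantified by RT-PCR and capillary electrophoresis; gain of signal relative to DMSO.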
# [19] = molecular target: Nuclear receptor subfamily 1 group I member 2 (Mus musculus) (UniProt O54915); test: ATG_mPXR_XSP1: Attagene TRANS-FACTORIAL Multi-Species (XSP1) HepG2 Assay for mouse Pregnane X Receptor (PXR) (AID 2283803)
# Method in brief: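 Transiently transfected HepG2 cells expressing a receptor-Gal4 chimera drive a GAL4-UAS reporter; 3 nM 6-alpha-fluorotestosterone included. Reporter mRNA read 24 h post-dose by RT-PCR and capillary electrophoresis; gain of signal relative to DMSO.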
structure (smiles),measurement,setting,value
O=C1C2(Cl)C3(Cl)C4(Cl)C(Cl)(Cl)C5(Cl)C3(Cl)C1(Cl)C5(Cl)C24Cl (configuration not stated),outcome,AR (gene 367) [1],inactive
same,outcome,[2],inactive
same,AC50,AR (gene 367) [3],7.92 µM (active)
same,outcome,[4],inactive
same,outcome,[5],inactive
same,outcome,[6],inactive
same,outcome,[7],inactive
same,outcome,[8],inactive
same,outcome,[9],inactive
same,outcome,[10],inactive
same,outcome,[11],inactive
CC(=O)[O][Hg][c]1ccccc1,AC50,[2],0.387 µM (active)
same,AC50,AR (gene 367) [3],1.21 µM (active)
ClC1(Cl)C2(Cl)C3(Cl)C4(Cl)C(Cl)(Cl)C5(Cl)C3(Cl)C1(Cl)C5(Cl)C24Cl (configuration not stated),outcome,[2],inactive
same,outcome,AR (gene 367) [3],inactive
O=C(Nc1ccc2[nH]ccc2c1)c1cc2cc(F)ccc2n1Cc1cccc(F)c1,outcome,[2],inactive
O=[N+]([O-])c1ccc(O)c([N+](=O)[O-])c1,outcome,AR (gene 367) [1],inactive
same,outcome,[2],inactive
same,AC50,AR (gene 367) [3],50 µM (active)
CC(C)(C)c1cc(O)ccc1O,outcome,[4],inactive
same,outcome,[5],inactive
same,outcome,[12],inactive
same,AC50,[13],14.9 µM (active)
same,outcome,[6],inactive
same,outcome,[7],inactive
same,outcome,[9],inactive
same,outcome,[11],inactive
ClCC(Cl)CCl,outcome,[2],inactive
C[C@]12CCC(=O)C[C@@H]1CC[C@@H]1[C@@H]2CC[C@]2(C)[C@@H](O)CC[C@@H]12,AC50,[14],0.168 µM (active)
same,outcome,[15],inactive
same,outcome,[16],inactive
same,outcome,[17],inactive
same,outcome,[7],inactive
same,outcome,[8],inactive
same,outcome,[9],inactive
same,outcome,[10],inactive
CC1(C)CCC(Cc2ccc(Cl)cc2)C1(O)Cn1cncn1 (configuration not stated),outcome,[4],inactive
same,outcome,[5],inactive
same,outcome,[17],inactive
same,outcome,[18],inactive
same,outcome,[12],inactive
same,AC50,[13],78.6 µM (active)
same,AC50,[19],2.24 µM (active)
same,outcome,[8],inactive
same,outcome,[9],inactive
same,outcome,[10],inactive
same,outcome,[11],inactive
Cc1ccc2ccccc2c1C,AC50,AR (gene 367) [3],16.6 µM (active)
Clc1ccc(COC(Cn2ccnc2)c2ccc(Cl)cc2Cl)cc1 (configuration not stated),AC50,AR (gene 367) [3],8.61 µM (active)
c1cc[c]([Hg][c]2ccccc2)cc1,outcome,AR (gene 367) [1],inactive
same,AC50,AR (gene 367) [3],21.9 µM (active)
CC(C)(c1ccc(OCC2CO2)cc1)c1ccc(OCC2CO2)cc1 (configuration not stated),outcome,AR (gene 367) [1],inactive
same,outcome,AR (gene 367) [3],inactive
C=C(C)C(=O)[O][Sn]([CH2]CCC)([CH2]CCC)[CH2]CCC,AC50,[2],0.713 µM (active)
CCC1(c2ccc(N)cc2)CCC(=O)NC1=O (configuration not stated),outcome,AR (gene 367) [3],inactive
C=CC(=O)OCCCCCC(C)C,AC50,AR (gene 367) [1],50 µM (active)
CC(C)c1cccc(C(C)C)c1O,outcome,AR (gene 367) [3],inactive
